Compounds with a hit are over-represented: about 12% of the library has one in this group of screens.
Sfp inh: qHTS Assay for Inhibitors of Bacillus subtilis Sfp phosphopantetheinyl transferase (PPTase). Biochemical Sfp PPTase activity, qHTS. Potency, µM, without a hit: largest response in the series, negative = inhibition, usual class: inhibitors. hit rate 3.5% among 310,000. AID 1490, 2009;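 note: the enzyme is Sfp with the accession as filed and its product quenches rhodamine fluorescence; 0% = enzyme reaction without inhibitor and -100% = no enzyme wells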
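Buffer: 50 mM Hepes-Na pH 7.6, 10 mM MgCl2, 0.01% Nonidet P-40, 0.01% BSA. Enzyme 15 nM, pre-exposed to compound 15 min; substrates then added and fluorescence change tracked over 30 min.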
BAZ2B inh: qHTS Assay for Inhibitors of BAZ2B. Potency, µM (series often up to 114 µM), for the others: at the highest dose activity change, negative = inhibition, usual class: inhibitors. hit rate 4.4% among 360,000. AlphaScreen BAZ2B-H3K14Ac peptide displacement. Bromodomain adjacent to zinc finger domain protein 2B (Homo sapiens), Q9UIF8; note: % is set by controls: 0 for no effect and ±100 for the full control effect; nearly all actives have a fitted effect of over 60% in size
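Protein-peptide AlphaScreen: BAZ2B 50 nM, b-H3K14Ac 50 nM, 1x PBS pH 7.4 + 0.01% Tween-20. Preincubation 30 min RT; cpd 30 min RT (top 110 uM); beads 20 min RT, light-protected.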
JMJD2A Tudor inh: qHTS Assay for Inhibitors of JMJD2A-Tudor Domain. Lysine-specific demethylase 4A (Homo sapiens), O75164. AlphaScreen JMJD2A-Tudor / H3K4me3 peptide binding. Potency, µM (doses to about 114 µM), without a hit: at the highest dose activity change, negative = inhibition, most hits filed as inhibitors. hit rate 4.4% among 390,000. AID 504339, 2011; note: % is set by controls: 0 for no effect and ±100 for the full control effect; nearly all actives have a fitted effect of over 50% in size
Target sequence (O75164 whole entry, looked up, the tested form may be a part): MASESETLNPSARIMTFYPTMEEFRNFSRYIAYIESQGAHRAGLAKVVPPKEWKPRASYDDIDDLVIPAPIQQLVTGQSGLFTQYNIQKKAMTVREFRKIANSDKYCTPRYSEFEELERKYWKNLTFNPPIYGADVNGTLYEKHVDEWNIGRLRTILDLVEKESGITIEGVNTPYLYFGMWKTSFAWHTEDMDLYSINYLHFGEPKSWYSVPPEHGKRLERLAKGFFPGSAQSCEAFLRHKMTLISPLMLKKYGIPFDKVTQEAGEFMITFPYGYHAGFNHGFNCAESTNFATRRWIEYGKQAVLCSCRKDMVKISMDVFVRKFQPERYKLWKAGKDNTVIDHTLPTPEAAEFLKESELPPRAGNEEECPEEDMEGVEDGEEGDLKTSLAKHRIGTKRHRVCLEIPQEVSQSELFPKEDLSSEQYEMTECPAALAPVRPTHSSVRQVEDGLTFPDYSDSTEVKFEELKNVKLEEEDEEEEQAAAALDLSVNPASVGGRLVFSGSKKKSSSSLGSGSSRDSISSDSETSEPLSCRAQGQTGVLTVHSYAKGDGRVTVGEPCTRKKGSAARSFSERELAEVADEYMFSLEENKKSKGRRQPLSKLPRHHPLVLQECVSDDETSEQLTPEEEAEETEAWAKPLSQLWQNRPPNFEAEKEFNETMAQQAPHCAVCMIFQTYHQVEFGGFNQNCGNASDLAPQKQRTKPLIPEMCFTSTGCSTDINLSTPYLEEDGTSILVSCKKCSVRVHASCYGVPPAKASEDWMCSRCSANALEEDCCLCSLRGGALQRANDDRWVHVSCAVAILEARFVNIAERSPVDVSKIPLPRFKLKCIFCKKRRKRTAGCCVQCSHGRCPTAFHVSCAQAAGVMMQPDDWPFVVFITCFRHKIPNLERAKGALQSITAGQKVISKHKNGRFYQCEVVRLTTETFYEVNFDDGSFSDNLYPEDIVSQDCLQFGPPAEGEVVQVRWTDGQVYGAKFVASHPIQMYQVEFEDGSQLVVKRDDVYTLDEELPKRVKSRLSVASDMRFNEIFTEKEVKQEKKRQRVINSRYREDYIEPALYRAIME
G9a inh: qHTS Assay for Inhibitors of Histone Lysine Methyltransferase G9a; Histone-lysine N-methyltransferase EHMT2 (Homo sapiens), Q96KQ7; Potency, µM (top dose mostly 102 µM), without a hit: at the highest dose activity, negative = inhibition, usual class: inhibitors; G9a H3K9 monomethylation, AlphaScreen, 2 h; hit rate 8.8% among 350,000; AID 504332, 2011; note: % is set by controls: 0 for no effect and ±100 for the full control effect; nearly all actives have a fitted effect of over 75% in size
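Readings reflect AlphaScreen signal from monomethyl-H3K9 antibody detection. HMT at 20 nM; substrate b-H3K9 500 nM; cofactor SAM 20 uM; 2 h RT reaction; compounds tested as titrations in qHTS with 15 min preincubation.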
HP1b binding inh: HTS for Inhibitors of HP1-beta Chromodomain Interactions with Methylated Histone Tails; Chromobox protein homolog 1 (Homo sapiens), P83916; AlphaScreen HP1-beta / biotin-H3K9me3 peptide binding; Potency, µM (top dose mostly 114 µM), inactives show top-dose activity change, negative = inhibition, hits mostly inhibitors; hit rate 0.56% among 390,000; AID 540317, 2011; note: nearly all actives have a fitted effect of over 70% in size
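HP1-beta protein (50 nM final) preincubated 30 min at room temperature with biotinylated H3(1-18)K9me3 peptide (50 nM) in PBS pH 7.4, 0.01% Tween-20, then compound added for 30 min. AlphaScreen streptavidin donor/nickel chelate acceptor beads (10 ug/mL final), 30 min dark, luminescence read.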
Active calls of the source: *; ? = inconclusive; · = no result shown; ! = not active in a repeat; [ ] = dose if it differs, or a comment. Calls come from the whole dose curve; as a rule, active = well fitted curve in the direction sought with a large enough effect; inconclusive = small, poorly fitted or top-dose-only effect, or another doubt; inactive = no such curve, though single readings can be large; an effect the other way counts as inactive or inconclusive. Potency is the fitted concentration of half-maximal effect.

SMILES	Sfp inh	BAZ2B inh	JMJD2A Tudor inh	G9a inh	HP1b binding inh
CCCCNC(=O)CNC(=S)N(Cc1ccccc1)Cc1cccs1	5.9%	-10.1%	-10.7%	-6.5%	15.8%
O=C(NCCNC1CCCCC1)c1ccco1	-4.8%	?	3.55µM*	44.7µM*	?
OCCCc1nc2n(n1)C(c1cccs1)C=C(c1ccccc1)N2 (centres undefined)	?	-33.2%	·	39.8µM*	·
O=C(CSc1nc2ccccc2c(=O)n1-c1ccccc1F)NC1CCS(=O)(=O)C1 (centres undefined)	·	9.0%	-2.9%	-3.3%[2.33 µM]	41.8%
CC1CCC(NCCNC(=O)c2ccco2)CC1 (centres undefined)	-1.4%	-36.1%	20µM*	35.5µM*	-9.2%
COc1ccc(/C=C2\N=C(C)OC2=O)cc1OC	-1.8%	-0.5%	1.0%	35.5µM*	10.9%
COC(=O)c1scc(C)c1N/N=C(\C)c1ccc(F)cc1	-0.7%	43.1%	49.5%	43.3%[59 µM]	74.6%
CN1CCN(C(=O)/C(=C\c2cccs2)NC(=O)c2ccco2)CC1	12.9%	2.3%	-13.5%	2.0%[59 µM]	25.1%
N[C@@H](Cc1c[nH]c2ccc(O)cc12)C(=O)O	-25.9%	?	?	8.44µM*!	-21.0%
Cc1occc1C(=O)N1CCN(C(c2ccccc2)c2ccccc2)CC1	-6.7%	?	?	39.8µM*	2.7%
O=C(c1ccco1)N1CCN(CC(=O)N2c3ccccc3CCc3ccccc32)CC1	?	17.8µM*	1µM*	?	14.1µM*
CCC1=NN(C(=O)c2ccccc2Br)C(O)(c2ccc(Br)cc2)C1 (centres undefined)	8.7%	-34.3%	-13.8%	?	37.4%
CC(C)(C)C1CCc2c(sc(N)c2C(N)=O)C1 (centres undefined)	50.1µM*	-19.7%	-27.4%	3.98µM*	13.4%
Cn1c(=O)n(-c2ccc(Cl)cc2)c(=O)c2c3c(sc21)COC(C)(C)C3	6.5%	1.3%	-6.3%	0.7%[12.7 µM]	19.9%
COC(=O)c1c(-c2cccs2)csc1NC(=O)COc1ccc(C(C)(C)C)cc1	·	-15.0%	-8.3%	3.98µM*	-16.6%
CCCCNC(=O)NNc1nc(Cl)cc(C)c1C#N	-26.8%	-4.9%	6.8%	31.6µM*	36.1%
N#Cc1c(-n2cccc2)cccc1-n1cccc1	15.1%	50.1µM*	?	?	-35.1%
NC(=O)CC(NC(=O)c1ccc(Br)cc1)c1ccc(N2CCN(c3ccccn3)CC2)c([N+](=O)[O-])c1 (centres undefined)	-11.9%	-7.7%	-15.4%	-34.7%[12.7 µM]	13.1%
Cc1ccc(S(=O)(=O)N2CCN(C(=O)CCN3C(=O)c4ccccc4C3=O)CC2)cc1C	-1.5%	-7.8%	-5.9%	79.4µM*	10.1%
CCCc1cc(=O)[nH]c(SCc2ccc(Cl)cc2)n1	18.8%	-2.2%	1.5%	17.7%[59 µM]	34.4%
Cc1nn(C)c(C)c1CN(C)C(=O)C1(C)CC1(Br)Br (centres undefined)	10.6%	-0.2%	-7.0%	13.7%[59 µM]	-1.3%
O=S(=O)(/N=C(/Nc1cccc2ccccc12)c1ccccc1)c1ccccc1	2.2%	-16.4%	-28.9%	-3.2%	61.4%
N#Cc1c(Cl)cccc1-n1ccnc1	7.6%	0.4%	2.6%	49.4%[12.7 µM]	34.8%
CCc1ccc(/C=C2\SC(=S)N(CCC(=O)NC3=NCCS3)C2=O)cc1	-3.8%	-1.9%	·	-31.5%	·
COc1ccc(NS(=O)(=O)c2ccc3c(c2)OCCO3)cc1OC	11.4%	-3.3%	-11.5%	?	16.7%
Cn1nc([N+](=O)[O-])nc1S(C)(=O)=O	10.5%	?	-22.9%	56.2µM*	18.0%[57 µM]
